Source: PubChem (several laboratories)
CYP2C9 inhib: human CYP2C9 inhibition; P11712; CYP2C9 Supersomes, luciferin-H conversion, luminescence; inhibition, % at 5 µM; 20% of 96,000 active;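 active means blocking of liver enzyme CYP2C9 beyond about 50% at 5 µM, limit read from the data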
CYP2C19 inh: inhibitors of human CYP2C19; 21% of 96,000 active; AID 778; inhibition, % at 5 µM; P33261; CYP2C19 Supersomes, luciferin-H EGE luminescence, 30 min;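 active means CYP2C19 inhibition above a set limit at 5 µM in the primary screen, cut at about 50% in these data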;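 further: plate controls were negative control wells for no effect and 2.5 mM tranylcypromine positive control for full effect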
Cav32 inh: human Cav3.2 channel inhibition, primary screen; B-score at 10 µM; Cav3.2-expressing cells, Fluo-4 calcium fluorescence FDSS; stronger effect = lower value; O95180; 4% of 100,000 active; AID 449739;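 active means single-dose well whose peak fluorescence ratio is a statistical outlier from its plate by either plate-standardised score or position-corrected B-score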
Target sequence (O95180 whole entry, looked up): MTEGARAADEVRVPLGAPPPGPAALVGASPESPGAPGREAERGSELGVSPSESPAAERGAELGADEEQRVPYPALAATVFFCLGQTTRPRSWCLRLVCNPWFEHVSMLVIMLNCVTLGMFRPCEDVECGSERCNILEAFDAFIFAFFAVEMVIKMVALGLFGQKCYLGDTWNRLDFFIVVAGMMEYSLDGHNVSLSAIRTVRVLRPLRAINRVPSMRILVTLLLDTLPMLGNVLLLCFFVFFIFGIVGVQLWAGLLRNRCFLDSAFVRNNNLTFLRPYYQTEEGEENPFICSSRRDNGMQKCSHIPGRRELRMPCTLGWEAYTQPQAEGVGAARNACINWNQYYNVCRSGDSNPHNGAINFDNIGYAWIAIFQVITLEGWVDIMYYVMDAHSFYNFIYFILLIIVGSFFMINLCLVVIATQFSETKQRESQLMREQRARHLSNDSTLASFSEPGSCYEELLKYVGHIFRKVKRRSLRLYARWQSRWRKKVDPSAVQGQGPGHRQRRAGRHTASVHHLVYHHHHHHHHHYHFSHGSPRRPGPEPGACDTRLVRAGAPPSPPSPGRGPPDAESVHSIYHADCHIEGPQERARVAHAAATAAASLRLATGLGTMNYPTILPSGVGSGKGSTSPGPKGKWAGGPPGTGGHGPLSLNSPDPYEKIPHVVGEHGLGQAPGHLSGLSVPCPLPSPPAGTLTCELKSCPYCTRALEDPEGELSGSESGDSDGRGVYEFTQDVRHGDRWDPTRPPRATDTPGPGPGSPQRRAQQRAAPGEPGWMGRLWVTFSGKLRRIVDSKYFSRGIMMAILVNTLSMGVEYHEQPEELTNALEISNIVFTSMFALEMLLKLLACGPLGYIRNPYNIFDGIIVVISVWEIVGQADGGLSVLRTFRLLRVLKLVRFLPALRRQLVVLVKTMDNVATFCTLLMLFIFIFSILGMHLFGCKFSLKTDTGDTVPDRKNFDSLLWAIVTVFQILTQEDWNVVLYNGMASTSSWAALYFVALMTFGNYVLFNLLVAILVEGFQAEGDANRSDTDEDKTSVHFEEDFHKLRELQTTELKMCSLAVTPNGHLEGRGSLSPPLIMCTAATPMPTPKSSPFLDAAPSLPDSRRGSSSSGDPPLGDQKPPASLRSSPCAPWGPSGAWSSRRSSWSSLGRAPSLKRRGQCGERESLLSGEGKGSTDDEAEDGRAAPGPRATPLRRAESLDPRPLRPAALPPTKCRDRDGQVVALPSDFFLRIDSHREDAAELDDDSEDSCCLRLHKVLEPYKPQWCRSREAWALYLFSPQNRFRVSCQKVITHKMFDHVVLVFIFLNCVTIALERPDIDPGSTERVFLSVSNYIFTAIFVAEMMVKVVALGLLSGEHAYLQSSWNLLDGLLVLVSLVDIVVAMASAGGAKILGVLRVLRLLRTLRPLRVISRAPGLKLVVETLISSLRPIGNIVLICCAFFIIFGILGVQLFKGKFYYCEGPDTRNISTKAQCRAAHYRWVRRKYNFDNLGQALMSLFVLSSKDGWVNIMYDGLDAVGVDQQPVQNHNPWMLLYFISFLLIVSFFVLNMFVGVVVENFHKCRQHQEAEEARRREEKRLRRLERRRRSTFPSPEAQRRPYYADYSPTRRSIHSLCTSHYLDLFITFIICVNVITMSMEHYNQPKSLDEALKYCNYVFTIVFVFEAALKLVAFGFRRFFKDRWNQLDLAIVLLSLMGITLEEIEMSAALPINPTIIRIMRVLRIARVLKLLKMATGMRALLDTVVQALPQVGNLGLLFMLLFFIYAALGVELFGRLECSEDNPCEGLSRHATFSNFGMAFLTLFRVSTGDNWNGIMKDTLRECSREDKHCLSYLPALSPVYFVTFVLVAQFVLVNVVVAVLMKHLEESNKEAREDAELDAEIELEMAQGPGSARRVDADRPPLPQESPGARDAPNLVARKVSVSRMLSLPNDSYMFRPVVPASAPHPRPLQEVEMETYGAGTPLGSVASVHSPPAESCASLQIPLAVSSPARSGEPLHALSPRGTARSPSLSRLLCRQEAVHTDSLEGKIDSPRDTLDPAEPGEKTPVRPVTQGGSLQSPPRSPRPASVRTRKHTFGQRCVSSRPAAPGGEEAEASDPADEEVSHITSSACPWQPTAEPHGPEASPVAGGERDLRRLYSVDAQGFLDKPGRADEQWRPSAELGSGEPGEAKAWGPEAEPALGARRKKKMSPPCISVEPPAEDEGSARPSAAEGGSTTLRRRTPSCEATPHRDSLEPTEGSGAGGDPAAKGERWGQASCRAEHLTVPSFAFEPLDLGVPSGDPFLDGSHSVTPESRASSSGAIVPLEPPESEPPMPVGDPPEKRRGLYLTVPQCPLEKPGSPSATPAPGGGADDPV
CYP2C9 activ: increases human cytochrome P450 2C9 activity. P11712. 1.4% of 96,000 active. recombinant CYP2C9, luciferin-H conversion, luminescence; stronger effect = higher value; factor 1 = untreated enzyme, 0 = blocked. activation factor at 5 µM. AID 1024;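 active means activation factor of 2 or more for CYP2C9 at a 5 µM dose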;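 further: 0 = sulfaphenazole-blocked wells and 1 = vehicle-only wells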
CYP2C19 activ: increases human CYP2C19 enzyme activity. 96,000 tested, under 10 active. P33261. recombinant CYP2C19, luciferin-H EGE luminescence; stronger effect = higher value; 0 = fully inhibited enzyme, 1 = untreated enzyme. activation factor at 5 µM;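 active means activation factor of at least 2 at 5 µM in the primary screen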;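 further: 0 = wells with 2.5 mM tranylcypromine and 1 = vehicle-only wells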
* = called active by the depositor; . = not tested or not shown. The list is not random: actives were taken first. Their share in the collection is about 27%.

SMILES	CYP2C9 inhib	CYP2C19 inh	Cav32 inh	CYP2C9 activ	CYP2C19 activ
O=C(c1cc(C2CC2)on1)N1CCN(c2ccccc2)CC1	52*	91*	0.74	0.5	0.1
COc1ccc(/C=N/NC2=NCCCCC2)cc1	11	8	0.39	0.9	0.9
CCOC(=O)c1c(NC(=O)c2nn(CC)cc2Br)sc(C)c1C	76*	20	-0.26	0.2	0.8
CCOc1ccc(NC(=O)CN2C(=O)C3CCCN3C2=O)cc1 (centres undefined)	2	-9	-1	1	1.1
C/C(=N\OC(=O)c1ccc(C)cc1)c1sc(C)nc1C	-13	0	-0.47	1.1	1
COc1ccc(Nc2oc(-c3cccs3)nc2C#N)cc1	17	28	-4.4*	0.8	0.7
CCn1c(CNc2ccc(C)cc2)nnc1SCC(N)=O	.	.	0.25	.	.
Cc1ccc(N(CC(=O)Nc2cccc(C)c2)S(=O)(=O)c2cccc3nonc23)cc1	89*	55*	-0.47	0.1	0.4
O=C(NCC1CCCO1)c1ccccc1-c1nc(-c2ccccc2)no1 (centres undefined)	58*	24	-0.53	0.4	0.8
CSc1ccccc1-c1nnc(-c2ccccc2)o1	-136	3	.	2.4*	1
O=c1cc(N2CCc3ccccc3C2)[nH]c(=O)n1Cc1ccc(F)cc1	.	.	-4*	.	.
O=S(=O)(Cc1cc(Oc2ccccc2)nc(-c2ccccc2)n1)c1ccccc1	61*	59*	-5.1*	0.4	0.4
CN1CCC23c4ccccc4NC1C21CCN(C)C3Nc2ccccc21	.	.	0.094	.	.
COc1cc2c(cc1NC(=O)CN(C)Cc1nc3ccccc3c(=O)[nH]1)oc1ccccc12	22	-14	-0.15	0.8	1.1
Cc1ccc2c(c1)NCCO2	-8	16	0.72	1.1	0.8
C=CCc1cc(OC)ccc1OCC(O)CN1CCN(c2ccc(OC)cc2)CC1 (centres undefined)	-9	15	-1.4	1.1	0.8
CCOC(=O)c1nnc(-c2ccccc2)nc1NCc1ccc(Cl)cc1	48	14	-1.8	0.5	0.9
COc1ccccc1NC(=O)CSc1nc2nc(C)cc(C)c2c(=O)[nH]1	52*	14	0.78	0.5	0.9
Clc1cccc(CSc2nnc(-c3cccnc3)n2Cc2ccco2)c1	65*	81*	1.3	0.4	0.2
C=CCSc1nnc(-c2ccc(Cl)cc2Cl)o1	32	84*	.	0.7	0.2
COC(=O)c1sc(S(=O)(=O)N2CCC(C(=O)O)CC2)c(C(=O)OC)c1C	3	3	0.29	1	1
CC(C)CCNC(=O)CN(CCCN1CCOCC1)C(=O)Cn1nnc(-c2ccc(F)cc2)n1	52*	39	-1	0.5	0.6
COc1cccc2cc3c(=O)oc4ccccc4c3nc12	24	8	0.035	0.8	0.9
CC1(C)CC(=O)C2=C(C1)N(Cc1ccco1)C(=O)C2(O)C(F)(F)F (centres undefined)	9	11	-0.013	0.9	0.9
CCCCn1c(SCC(=O)NC(C)CC)nc2ccc(N3CCOCC3)cc2c1=O (centres undefined)	60*	28	.	0.4	0.7
SMILES	CYP2C9 inhib	CYP2C19 inh	Cav32 inh	CYP2C9 activ	CYP2C19 activ
CCc1nc(SCC(=O)N2c3ccccc3Sc3ccccc32)c2ccccc2n1	53*	0	-0.19	0.5	1
COC(=O)C1=C(C)N(CCCCCC(=O)O)C(=O)NC1c1ccccc1 (centres undefined)	.	.	0.34	.	.
O=C(O)CCC(=O)Nc1ccc(S(=O)(=O)N2CCCC2)cc1	24	50*	-0.66	0.8	0.5
O=C(Cn1nc(C(=O)O)c2ccccc2c1=O)NCCC1=CCCCC1	23	58*	0.96	0.8	0.4
COc1ccc(-c2ccnc(SCC(=O)Nc3ccccn3)n2)cc1	.	.	-2.1	.	.
CCC/S(CC1CC1(Cl)Cl)=N\S(=O)(=O)c1ccc(C)cc1 (centres undefined)	-3	5	1	1	0.9
COc1ccc(C2C=C(c3ccccc3)Nc3nc(CCCO)nn32)cc1 (centres undefined)	67*	28	-1.1	0.3	0.7
CC(=O)Nc1ccc(NC(=O)CN(c2ccccc2Cl)S(C)(=O)=O)cc1	-2	14	-0.23	1	0.9
O=c1[nH]c(C2CCCN(S(=O)(=O)c3ccccc3)C2)nc2c1nnn2Cc1ccccc1F (centres undefined)	.	.	0.2	.	.
Cc1cc2ccccc2n1CCNC(=O)c1cccs1	45	53*	-2.4	0.5	0.5
C=CCc1ccccc1OCC(CN1CCCCC1)OC(C)=O (centres undefined)	0	53*	-0.46	1	0.5
CCSc1nc(C)cc(C)c1S(=O)(=O)c1ccccc1C	-46	42	-2.4	1.5	0.6
c1ccc(Oc2cccc(OCCCCSc3ncccn3)c2)cc1	51*	38	-1.7	0.5	0.6
C=CCn1c(SCc2nc3c(c(=O)[nH]c(=O)n3CCCC)n2CCC)nnc1-c1ccccc1	84*	44	0.48	0.2	0.6
CCOCCn1c(SC)nc2c1c(=O)[nH]c(=O)n2C	-4	-13	0.03	1	1.1
Nn1c(SCc2ccccc2)nnc1-c1ccco1	-11	13	0.44	1.1	0.9
CCOC(=O)Cc1csc(NC(=O)c2sc3nc4c(C)cc(C)cc4cc3c2N)n1	59*	28	-3.3	0.4	0.7
Cc1cccc(Nc2nc(-c3ccccn3)cs2)n1	52*	58*	-3.6*	0.5	0.4
CSc1nc(C)cc(OCCNS(=O)(=O)c2ccc(C)cc2)n1	.	.	0.98	.	.
O=C(CSCCO)N1CCc2ccccc21	-49	16	3.8e-05	1.5	0.8
CC(C)(C)NC(=O)CSc1nccn1Cc1ccccc1	12	44	-0.23	0.9	0.6
Cc1ccc(-n2c(N)c(C(=O)N3CCN(C)CC3)sc2=S)cc1	3	-5	0.54	1	1
O=S(=O)(NCc1ccc2c(c1)OCO2)c1cccc2cccnc12	-170	64*	-1.6	2.7*	0.4
CCn1c(SCC(=O)Nc2ccc3c(c2)OCO3)nc2ccccc21	.	.	-2.6	.	.
CCOc1ccc(C2=NNC(c3cccs3)=Nc3ccc(OC)cc32)cc1	.	.	-4.9*	.	.
CCCNC(=S)Nc1ccc(Br)cc1	30	44	-0.15	0.7	0.6
Cc1csc(-c2cnn(-c3ccccc3)c2NC(=O)c2ccccc2)n1	4	-12	0.21	1	1.1
O=C(Nc1cccc(S(=O)(=O)c2cccc(NC(=O)C3CC3)c2)c1)C1CC1	60*	99*	-0.062	0.4	0
COc1cc(-c2cccs2)cc(=O)c2c(C)oc(C)c12	41	13	-4.1	0.6	0.9
